PubChem BioAssay (NCI)
About 83,000 compounds went through this panel and 20% of them were active in at least one assay; those are over-represented in the sample as a whole.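 96-well plates, one dose, 48 hours. Percent growth reported; active if below 10.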 A number with no mark means an inactive call. The source made the active and inactive calls.

Experiments:
Test in all cases: NCI-60 one-dose screen, 48 h (100 = growth as untreated, 0 = no growth, -100 = all killed)
Conditions in all cases: 10 µM unless noted
SR leukemia = system: SR leukemia
RPMI-8226 leukemia = system: RPMI-8226 leukemia
OVCAR-8 ovarian = system: OVCAR-8 ovarian
OVCAR-5 ovarian = system: OVCAR-5 ovarian
OVCAR-4 ovarian = system: OVCAR-4 ovarian
SK-OV-3 ovarian = system: SK-OV-3 ovarian
IGROV1 ovarian = system: IGROV1 ovarian
HS 578T breast = system: HS 578T breast
NCI/ADR-RES ovarian = system: NCI/ADR-RES ovarian
T-47D breast = system: T-47D breast
BT-549 breast = system: BT-549 breast
MDA-MB-435 melanoma = system: MDA-MB-435 melanoma
SW-620 colon = system: SW-620 colon
MCF7 breast = system: MCF7 breast
HCT-116 colon = system: HCT-116 colon
HCC-2998 colon = system: HCC-2998 colon
KM12 colon = system: KM12 colon
OVCAR-3 ovarian = system: OVCAR-3 ovarian

Structure (SMILES) | growth (SR leukemia) | growth (RPMI-8226 leukemia) | growth (OVCAR-8 ovarian) | growth (OVCAR-5 ovarian) | growth (OVCAR-4 ovarian) | growth (SK-OV-3 ovarian) | growth (IGROV1 ovarian) | growth (HS 578T breast) | growth (NCI/ADR-RES ovarian) | growth (T-47D breast) | growth (BT-549 breast) | growth (MDA-MB-435 melanoma) | growth (SW-620 colon) | growth (MCF7 breast) | growth (HCT-116 colon) | growth (HCC-2998 colon) | growth (KM12 colon) | growth (OVCAR-3 ovarian)
O=C(/C=C1\C(=O)N(Cc2ccccc2)c2ccccc21)c1ccc(OCCN2CCCCC2)cc1 | -21.6% (active) | -33.9% (active) | 7.86% (active) | 39.8% | -22.3% (active) | 99.7% | 6.02% (active) | 77.7% | 65.7% | -56.3% (active) | 80.4% | 96.1% | -45.7% (active) | 3.98% (active) | -3.84% (active) | 93.8% | 80.6% | –
O=C1C(Cl)=C(Nc2ccc(Nc3ccccc3)c(NC3=C(Cl)C(=O)c4ccccc4C3=O)c2)C(=O)c2ccccc21 | 44.6% | 27.4% | 71.5% | 141% | 54.8% | 80.5% | 68.6% | – | 86.4% | 14.9% | – | 113% | 33.8% | 73.7% | 51.2% | 55.1% | 31.6% | –
O=C(O)COc1ccc([N+](=O)[O-])cc1Cl | 97.6% | 94.2% | 110% | 102% | 106% | 98.7% | 100% | – | 107% | 86.1% | 107% | – | 108% | 102% | 105% | 113% | 103% | 123%
Oc1ccc([S+](c2ccc(O)cc2)c2ccc(O)cc2)cc1 | 89.1% | 96% | 94.3% | 101% | 107% | 106% | 110% | – | 112% | 107% | 107% | – | 107% | 98.8% | 107% | 106% | – | 114%
CCCCCCCCc1ccc(OCCOCC[N+](C)(C)CC)cc1 (tested in a mixture with another compound) | 37.7% | 8.79% (active) | 48.4% | 76% | 20.7% | 78.5% | 33.8% | 37.7% | 107% | 23.5% | 45.3% | 15.3% | 46.4% | 20.3% | 54.2% | 34.6% | 18% | –
CCC(C)CC(N)O (centres undefined) | 105% | 111% | 107% | 99.9% | 109% | 111% | 118% | – | 109% | 137% | 108% | 104% | 108% | 101% | 111% | 112% | 102% | –
O=C(/C=C/c1ccc(Cl)cc1)c1ccc(Cl)cc1 | 9.81% (active) | 13.7% | 106% | 104% | 106% | 104% | 88.1% | – | 99.3% | 114% | 101% | – | 88.8% | 16.9% | 69.8% | 92.7% | 83.3% | 89.7%
COc1ccc(C(=O)NCCNc2nccc(-c3c(-c4ccc(F)cc4)nc4sccn34)n2)cc1 | 44.1% | 40.5% | 49.4% | 62.4% | 80.5% | 70.6% | 31% | – | 62.3% | 58.2% | – | 43.6% | 52.3% | 25.1% | 31.8% | 97% | – | 80.7%
COC(=O)c1ccc2[nH]c(O)c(C(=Nc3ccc(N(C)C(=O)CN4CCN(C)CC4)cc3)c3ccc(OC)cc3)c2c1 | -14.8% (active) | 7.14% (active) | 25.6% | 38.4% | 38.7% | 2.38% (active) | 6.44% (active) | – | 101% | – | 22.5% | 29.6% | 4.33% (active) | 23.9% | 3.03% (active) | 30.8% | 13.1% | 30.4%
CC(=O)Nc1nc(C)c(C(=O)N/N=C/N2CCCCC2)s1 | 104% | 124% | 103% | 103% | 121% | 103% | 9.23% (active) | – | 104% | 98.4% | – | 125% | 106% | 94.8% | 55.8% | 20.3% | 128% | –
Cc1ccc(CC(=O)O)c(C)c1 | 94.1% | 104% | 100% | 98.8% | 105% | 108% | 112% | – | 101% | 97.1% | 119% | 108% | 102% | 95.7% | 107% | 89.8% | 105% | –
CC(=O)Nc1nc(C)c(C(=O)N/N=C/N2CCOCC2)s1 | 169% | 116% | 115% | 106% | 119% | 110% | 70.3% | – | 120% | 102% | – | 127% | 107% | 98.6% | 93.8% | 157% | 105% | 104%
C[C@H]1C[C@@H](n2cnc3c(N)nccc32)[C@H](O)[C@@H]1O | -54.1% (active) | 117% | 99% | 103% | 110% | 117% | 560% | 109% | 128% | 102% | – | 113% | 87.2% | 90.1% | 86.8% | 101% | 80.8% | –
COc1ccc(C(O)(c2ccccc2)C(C(=O)O)c2ccccc2)cc1 (centres undefined) | 103% | 95.5% | 107% | 102% | 98% | 102% | 104% | – | 108% | – | – | 117% | 107% | 114% | 97.2% | 102% | 93.9% | 114%
CC1(C)N=C(N)N=C(N)N1c1cccc(CCCCOc2ccccc2)c1 | 31.6% | 8.3% (active) | 19.9% | 29.6% | 61% | 41.8% | 26.6% | – | 107% | 37.7% | 35.7% | – | 12.6% | 1.62% (active) | 11.3% | 27.1% | 15.9% | 26.5%
CCCCCCC(=O)C(C)C | 90.7% | 105% | 99.1% | 110% | 110% | 110% | 102% | 105% | 103% | – | 102% | 103% | 106% | 102% | 101% | 105% | 103% | –
COC(=O)[C@H](Cc1cn(C)cn1)NC(=O)[C@H](CC(=O)OCc1ccccc1)NC(=O)Nc1cc(C(F)(F)F)cc(C(F)(F)F)c1 | -46.4% [100 µM] (active) | -65.4% [100 µM] (active) | -77.4% [100 µM] (active) | -93.2% [100 µM] (active) | -78% [100 µM] (active) | -100% [100 µM] (active) | -82.4% [100 µM] (active) | – | -28.4% [100 µM] (active) | -62.1% [100 µM] (active) | -96.6% [100 µM] (active) | -91.9% [100 µM] (active) | -59.2% [100 µM] (active) | -60.5% [100 µM] (active) | -97.9% [100 µM] (active) | -91.5% [100 µM] (active) | – | –
Clc1ccc(N/N=C/c2ccccn2)nc1 | 6.32% (active) | 26.3% | 18.1% | 30.3% | 6.01% (active) | 27.2% | 11.2% | 60.1% | -1.35% (active) | – | 23.4% | 24.4% | 36.7% | 0.994% (active) | – | 24.5% | 24.9% | –
C=C(C)C(C(=O)OCC)(C(=O)OCC)C(C)C | 120% | 99.4% | 108% | 94.7% | 98.5% | 107% | 117% | – | 116% | 124% | 115% | – | 107% | 97.4% | 109% | 119% | 106% | 116%
